The record followed here is PubChem BioAssay (EPA / NIEHS).

The structures appear in SMILES notation. Values joined by “and” are separate entries in the source; they are usually repeats but may differ in a detail not shown here. Equal values may be shown once. Records with an inconclusive call do not appear. Where a structure was tested more than once in an assay, its records may differ in their call. Active and inactive are the calls of the source. How the source made its calls: active means hit-call score of the fitted dose curve at least 0.9, where 1 is the maximum; inconclusive means response in the unintended direction; inactive means score below 0.9.

In the assay the target is human Fibroblast Growth Factor Receptor 1 (FGFR1), FGFR1 (gene 2260) (UniProt P11362). Kind of assay: NVS_ENZ_hFGFR1: NovaScreen (NVS) Enzymatic Assay for human Fibroblast Growth Factor Receptor 1 (FGFR1) (AID 2283159).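 On AC50: hits lower the signal so potencies describe inhibitors of the kinase.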 As to the method: NVS_ENZ_hFGFR1 is a biochemical, single-readout assay that uses extracted gene-proteins in a cell-free assay. Measurements were taken 1 hour after chemical dosing in a 384-well plate.NVS_ENZ_hFGFR1 is one of one assay component(s) measured or calculated from the NVS_ENZ_hFGFR1 assay. It is designed to make measurements of enzyme activity, a form of enzyme reporter, as detected with fluorescence intensity signals by Fluorescence and electrophoretic mobility shift technology.Data from the assay component NVS_ENZ_hFGFR1 was analyzed into 1 assay endpoint. This assay endpoint, NVS_ENZ_hFGFR1, was analyzed in the positive analysis fitting direction relative to DMSO as the negative control and baseline of activity. Using a type of enzyme reporter, loss-of-signal activity can be used to understand changes in the enzymatic activity as they relate to the gene FGFR1. Furthermore, this assay endpoint can be referred to as a primary readout, because this assay has produced multiple assay endpoints where this one serves a enzymatic activity function. To generalize the intended target to other relatable targets, this assay endpoint is annotated to the kinase intended target family, where the subfamily is receptor tyrosine kinase.
Chain of human Fibroblast Growth Factor Receptor 1 (FGFR1), FGFR1 (gene 2260) (P11362 whole entry, looked up): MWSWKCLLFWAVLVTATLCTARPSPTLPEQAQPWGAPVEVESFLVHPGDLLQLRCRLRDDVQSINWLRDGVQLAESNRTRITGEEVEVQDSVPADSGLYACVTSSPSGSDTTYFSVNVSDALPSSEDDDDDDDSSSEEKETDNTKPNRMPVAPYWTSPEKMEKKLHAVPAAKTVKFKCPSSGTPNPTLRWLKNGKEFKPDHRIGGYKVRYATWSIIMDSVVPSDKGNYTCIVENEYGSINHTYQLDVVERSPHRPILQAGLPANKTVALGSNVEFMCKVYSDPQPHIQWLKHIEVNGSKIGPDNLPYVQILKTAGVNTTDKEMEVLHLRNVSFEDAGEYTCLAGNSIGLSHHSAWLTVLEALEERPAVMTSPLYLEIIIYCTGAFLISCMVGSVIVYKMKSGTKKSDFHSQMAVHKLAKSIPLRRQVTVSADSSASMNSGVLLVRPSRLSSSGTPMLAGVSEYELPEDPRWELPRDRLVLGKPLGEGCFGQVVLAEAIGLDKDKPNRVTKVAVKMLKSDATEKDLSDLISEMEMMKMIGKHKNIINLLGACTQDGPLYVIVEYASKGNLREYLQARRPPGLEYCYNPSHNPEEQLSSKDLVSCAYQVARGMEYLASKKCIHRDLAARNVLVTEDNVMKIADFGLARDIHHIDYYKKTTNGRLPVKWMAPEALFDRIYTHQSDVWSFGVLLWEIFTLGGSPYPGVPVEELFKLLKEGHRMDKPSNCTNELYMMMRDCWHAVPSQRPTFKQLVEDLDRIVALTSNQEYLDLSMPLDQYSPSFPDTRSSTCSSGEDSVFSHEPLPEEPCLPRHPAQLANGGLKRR
Binding assays used specific radioligands (tritiated, iodinated) with non-radioactive competitive displacement ligands in agonist or antagonist protocols (as indicated) and various reference compounds and inhibitors to titrate specific binding to receptors and transporters. Most enzyme assays (CYPs, kinases, phosphatases, proteases, HDACs) used recombinant protein and specific substrates (fluorescence mostly, some colorimetric and radioactive) and inhibitors, followed by a biochemical separation of substrate and product. All assays for the biochemical HTS were initially run in duplicate at a single concentration (10 uM for CYP450 assays and 25 uM for all others). […] Each assay was run with positive and negative controls, and concurrent controls on every plate. The follow-up (secondary) screen tested active chemical-pairs in concentration series, as well as a few additional assays not tested in the primary screen, some selected negative inactives, and several cases re-run in the concentration series for confirmatory purposes.
Consider `CCOC(=O)COc1cc(-c2nn(C)c(OC(F)F)c2Cl)c(F)cc1Cl`, for which the molecule was called inactive.
Still for that read-out and setting: with `C[N+]1(C)CCCCC1` the entry was “inactive”.
Turning to `CN(C)[C@@H]1C(=O)C(C(N)=O)=C(O)[C@@]2(O)C(=O)C3=C(O)c4c(O)cccc4[C@@](C)(O)[C@H]3[C@H](O)[C@@H]12`, the AC50 (usually the concentration at which the activity in the assay is half-maximal) was 5.86 µM (active) and 7.55 µM (active); the outcome was inactive.
On to `CC[C@H](C)[C@H]1O[C@]2(C=C[C@@H]1C)C[C@@H]1C[C@@H](C/C=C(\C)[C@@H](O[C@H]3C[C@H](OC)[C@@H](O[C@H]4C[C@H](OC)[C@@H](NC)[C@H](C)O4)[C@H](C)O3)[C@@H](C)/C=C/C=C3\CO[C@@H]4[C@H](O)C(C)=C[C@@H](C(=O)O1)[C@]34O)O2`, for which the AC50 is 16.5 µM (active).
